From PubChem BioAssay AID540275 (National Center for Advancing Translational Sciences (NCATS), 2011)
Screen size: about 320,000 compounds; about 620 (0.19%) were called active. Another 6% or so got no clear call; they are omitted. Rule as the data show it: active = activation above about 80%; inconclusive = between about 30% and that limit; inactive = weaker than that. The list comes from a sample in which actives are over-represented; it also holds similar structures and randomly drawn compounds.

Biological target: Transient receptor potential cation channel subfamily V member 1 (Homo sapiens) (UniProt Q8NER1)
Assay: HTS Assay for Compounds that Act as Agonists of the Vanilloid Receptor 1; also: 0% is about no effect
Conditions: TRPV1-expressing cells, Fluo-8 calcium influx, agonist mode; at 8.33 µM; stronger effect = higher value
Description: The transient receptor potential ion channel, family V, number 1, (TRPV1) is one of the most important molecular transducers of painful stimuli and a potential target for analgesic drug development. Although recent clinical trials with orthosteric antagonists have not produced a successful drug because of a hyperthermia side effect and their tendency to block thermal noxious pain, this ion channel is undeniably well placed in the pain pathway, and the idea of blocking pain signals before they enter the CNS is an excellent concept and of proven efficacy when TRPV1 agonists are used. We propose a new approach involving allosteric modulation to impose an activity-dependent constraint within the context of inflammation and tissue damage that would alter the responsiveness of the channel in a way that an orthosteric vanilloid antagonist cannot achieve. We believe that the allosteric modulator approach has not been explored for this target. The main goal of this proposal is to identify additional, new, potent allosteric modulators of TRPV1 that can be used to investigate TRPV1 function. Our recent report provides evidence of proof of concept, but the compounds are just at the edge of utility in terms of potency. […] The question of whether they can be used as analgesic agents is complex, but if suitable compounds are identified then testing for analgesic properties will be conducted. NIH Chemical Genomics Center [NCGC] NIH Molecular Libraries Probe Centers Network [MLPCN] MLPCN Grant: MH089480-1A1 Assay Submitter (PI): Michael Iadarola, National Institute of Dental and Cranofacial Research
Upon TRPV1 activation in TRPV1 cells, the channel opens and extracellular cations flow through the channel into the cytosol. A calcium binding dye (Fluo-8) becomes fluorescent when bound to calcium. This dye is pre-loaded into cells and is used as a marker for calcium influx. The amount of accumulated calcium is precisely quantified using the FDSS kinetic reader and the calcium dye. For the HTS assay, freshly prepared cells are plated at a density of 2000/well in 3 ul medium in 1536-well plates and cultured overnight at 35.5C. Cells will be loaded with 1 ul of the homogeneous calcium dye (ABD Bioquest) at room temperature for 40 to 90 minutes. Plates will be loaded into the FDSS kinetic reader and a 1 sec / cycle for 10 second baseline signal will be measured. Compound library will then be added with a pintool at 23 nl and measured kinetically for 3 minutes. This portion of the read is considered the agonist portion of the screen. Following the 3 minutes of incubation, an on board pipettor will deliver 1 ul of capsaicin for a final concentration equal to the EC20. Signal will be measured kinetically for an additional 2 minutes. This portion of the read is considered the allosteric enhancer portion of the screen. The FDSS reader has a standard filter set capable of measuring calcium bound Fluo-8 (ex=480 and em=520 nm).

Chain of Transient receptor potential cation channel subfamily V member 1 (Homo sapiens) (Q8NER1 whole entry, looked up): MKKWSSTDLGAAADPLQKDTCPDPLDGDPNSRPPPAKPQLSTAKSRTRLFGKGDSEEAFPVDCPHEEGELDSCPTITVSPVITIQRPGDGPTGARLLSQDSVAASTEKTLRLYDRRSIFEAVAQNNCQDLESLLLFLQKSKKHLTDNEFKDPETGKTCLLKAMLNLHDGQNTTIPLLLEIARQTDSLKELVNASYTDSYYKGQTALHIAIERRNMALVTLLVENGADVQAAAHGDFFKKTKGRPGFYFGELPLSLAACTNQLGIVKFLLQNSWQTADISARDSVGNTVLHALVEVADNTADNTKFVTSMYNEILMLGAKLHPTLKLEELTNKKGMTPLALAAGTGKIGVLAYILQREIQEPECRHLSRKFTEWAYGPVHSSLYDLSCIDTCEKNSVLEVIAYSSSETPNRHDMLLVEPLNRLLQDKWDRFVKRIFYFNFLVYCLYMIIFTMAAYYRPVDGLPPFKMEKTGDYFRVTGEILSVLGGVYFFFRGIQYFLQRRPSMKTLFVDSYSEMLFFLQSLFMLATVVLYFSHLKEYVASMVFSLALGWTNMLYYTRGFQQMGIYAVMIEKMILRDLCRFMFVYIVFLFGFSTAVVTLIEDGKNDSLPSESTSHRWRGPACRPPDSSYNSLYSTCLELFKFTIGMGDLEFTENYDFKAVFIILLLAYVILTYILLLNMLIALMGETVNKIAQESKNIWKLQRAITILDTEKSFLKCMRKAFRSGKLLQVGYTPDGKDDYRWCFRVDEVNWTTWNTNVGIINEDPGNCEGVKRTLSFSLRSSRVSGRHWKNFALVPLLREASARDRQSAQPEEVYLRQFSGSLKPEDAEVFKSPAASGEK

activation, active:
COc1ccc2nc(NC(=O)c3ccc(Br)s3)sc2c1 97.1%
Cc1cc2nc3c(=O)n(Cc4ccccc4)c(=O)[nH]c3nc2cc1N 90.7%
O=C(/C=C/c1ccc(Cl)c([N+](=O)[O-])c1)c1ccc(O)cc1 83.8%
CN(C)c1ccc(/C=C2\NC(=S)N(Cc3ccccc3)C2=O)cc1 82.1%
Cc1ncoc1C(=O)NCCC(c1ccccc1)c1ccccc1 98.7%
Cc1ccc2nc(-c3ccccn3)cc(C(=O)Nc3ccc4c(c3)OCO4)c2c1 90.2%

activation, inactive:
O=C(Nc1ccc(C(F)(F)F)cc1)c1cccc(-n2cnnn2)c1 11.1%
CO[C@H]1[C@@H]2C=CO[C@@H](O[C@H]3O[C@@H](CO)[C@H](O)[C@@H](O)[C@@H]3O)[C@@H]2[C@@]2(CO)O[C@@H]12 -3.6%
CC1CCCCC1NC(=O)NC(=O)COC(=O)C1=NN(c2ccccc2)C(=O)CC1 (stereo not given) 0.278%
CC(C)N(Cc1nnc(-c2ccccc2Br)o1)C(=O)c1cc(Cl)nc2ccccc12 9.24%
O=c1c2ccccc2ccc2ccc(P(=O)(O)O)cc12 -0.0431%
O=C(OCC(=O)N1CCN(C(=O)c2ccco2)CC1)c1ccc(Cl)c(Cl)c1 2.6%
COc1ccc(S(=O)(=O)N2CCOCC2)cc1NC(=O)Cc1coc2cc(C)ccc12 -0.0282%
CC(NC(=O)COC(=O)c1cc(=O)[nH]c2ccccc12)c1ccccc1 (stereo not given) 3.95%
COc1ccc(C(=O)OCC(=O)c2cc(C)n(CC3CCCO3)c2C)cc1[N+](=O)[O-] (stereo not given) -3.97%
COc1ccc(S(=O)(=O)N2CCOCC2)cc1NC(=O)c1ccc(OCC(C)C)c(OC)c1 3.95%
COc1ccc(NC(=O)Cn2cc(C(=O)c3ccncc3)c(=O)c3cc(C)ccc32)cc1Cl 3.63%
Cc1ccc2c(CN3CCN(S(=O)(=O)c4ccccc4C(F)(F)F)CC3)cc(=O)oc2c1 4.46%
N#Cc1nc(-c2cccc3ccccc23)oc1N -1.65%
COc1cc(OC)c(N2CC(C(=O)Nc3cc(Cl)ccc3N3CCOCC3)CC2=O)cc1Cl (stereo not given) 1.31%
CN1CCN(S(=O)(=O)c2ccc(N3CCN(c4ccccc4O)CC3)c([N+](=O)[O-])c2)CC1 4.24%
Oc1ccc(Cl)cc1C1C=C(c2ccc3c(c2)OCO3)NC(c2ccc(F)c(Br)c2)N1 (stereo not given) 6.1%
CC1CCN(C2=NC(=O)/C(=C/c3ccc(O)cc3)S2)CC1 2.66%
COc1ccc(NS(=O)(=O)c2cc(NC(=O)COc3ccccc3F)ccc2OC)cc1 0.255%
CN(C)C(=O)c1ccc(NC(=O)COC(=O)c2cc3c(s2)CCCCC3)cc1 1.68%
COc1cc(C(=O)NCC(c2ccco2)N2CCCC2)ccc1OCc1ccccc1 (stereo not given) 3.05%
O=C1C=C(c2cccc(Cl)c2O)C[C@@H](c2ccc(F)cc2)C1 15.9%
CCCCN(CC(=O)Nc1cccc(S(=O)(=O)N2CCCC2)c1)Cc1nc2ccccc2c(=O)[nH]1 26.8%
O=C(O)/C=C/c1cn(Cc2ccccc2)nc1-c1cccs1 2.25%
Cc1ccc(C(CC(=O)O)NC(=O)c2ccc(S(=O)(=O)N3CCCC3)cc2)cc1 (stereo not given) -0.421%
Cc1ccc(CN2CC(C(=O)N3CCN(S(=O)(=O)c4ccccc4)CC3)CC2=O)cc1 (stereo not given) 0.927%
CCC1CCC2(CC1)NC(=O)N(CC(=O)Nc1ccc(OC)cc1)C2=O (stereo not given) 9.09%
O=C(COc1ccccc1Cl)N1N=C(c2cccs2)CC1c1ccco1 (stereo not given) 17.2%
CC(C)(C)NC(=O)NCc1ccco1 4.24%
COc1ccc(CCn2c(=N)c(C(=O)NCC3CCCO3)cc3c(=O)n4cccc(C)c4nc32)cc1OC (stereo not given) 4.61%
CC(OC(=O)Cc1ccc(F)cc1)C(=O)N1CCc2ccccc21 (stereo not given) 16.3%
CCOC(=O)c1ccccc1NC(=O)COC(=O)C(Cc1c[nH]c2ccccc12)NC(C)=O (stereo not given) 17.5%
O=C(NCC(=O)N1CCCCCCC1)c1ccccc1Cl 4.74%
O=C(NCCc1ccc(F)cc1)c1ccc(S(=O)(=O)N2CCCCC2)cc1 28.8%
Cc1ccc(S(=O)(=O)N2CC(O)C[C@H]2C(=O)OCC(=O)Nc2ccc(N3CCOCC3)cc2)cc1C (stereo not given in full) -0.193%
CCOc1ccc(CCNC(=O)COC(=O)c2c(OC)cccc2OC)cc1OCC -2.55%
Cc1cc(C)c(CN2CCN(C(=O)Cn3ccc(NC(=O)OCc4ccccc4)nc3=O)CC2)c(C)c1 1.97%
C=CCOc1ccc(/C=C/C(=O)OCC(=O)NC(C)c2ccc(F)cc2)cc1 (stereo not given) 0.454%
O=C(Nc1cccc2cccnc12)C(F)(F)F -6.93%
O=C1NCCn2nc3ccccc3c21 -1.33%
Cc1cc(C(=O)COc2ccccc2Cl)c(C)n1C1CC1 26.9%
Cc1cccn2c(=O)c3cc(C(=O)NCCN4CCOCC4)c(=N)n(Cc4cccnc4)c3nc12 22.9%
O=C(CN1CCc2ccccc2C1)Nc1cccc(S(=O)(=O)N2CCOCC2)c1 13.1%
NC(=O)NCCCC(=O)O 5.36%
COc1cccc(NC(=S)NCCCN2CCOCC2)c1 -6.52%
